Our source for the inhibition values is PubChem BioAssay AID488784 (Sanford-Burnham Center for Chemical Genomics, 2010).

SMILES strings stand for the structures. Among all 1,000 compounds or so, about 700 (70%) were called active. Rule as the data show it: active = inhibition above about 50%; inactive = the rest. So high a share suggests a set chosen from earlier hits. A selection follows.

The test can be described thus: CASP1-PYCARD signaling inhibition in yeast, confirmatory test, counterassay for NLRP3 inhibitor program, one-dose (AID 488784). The conditions noted are these: yeast expressing Caspase-1-ASC, luminescence counter screen; at 10 µM; hits give high values.
For `Cc1cccc(NC(=S)NC(=O)c2ccc(Br)o2)c1`, the inhibition (usually the change of the read-out against control, counted positive when it falls) is 76.2% (active).

As to `Oc1ccc(Br)cc1/C=N/Nc1ccccn1`, the inhibition is 37.1% (inactive).

On to `Cc1ccc(-c2nn(C(C)(C)C)c3ncnc(N)c23)cc1`, for which the inhibition was 96.3% (active).

In the case of `C[C@@H]1C[C@@H]2O[C@H]2/C=C\C=C\C(=O)Cc2c(Cl)c(O)cc(O)c2C(=O)O1`, the inhibition was 48.6% (inactive).

As to `N#Cc1nc(Cc2ccccc2)oc1NCCc1ccccc1`, the inhibition was 56.8% (active).

On to `CC1(C)CCSC(/C=C/c2ccccc2)=N1`, for which the inhibition is 91.5% (active).

In the case of `CC(=O)[C@@]12O[C@@H]1C[C@H]1[C@@H]3CC[C@H]4C[C@@H](O)CC[C@]4(C)[C@H]3CC[C@@]12C`, the inhibition is 53% (active).

For the compound `O=[N+]([O-])c1cccc(/C=N/Nc2ncc(Br)cn2)c1`, the inhibition was 62.5% (active).

`O=C1CSC(=S)N1c1ccc(O)cc1`: the inhibition was 79.7% (active).

For `CCOC(=O)c1c(C)[nH]c(C(=O)COc2ccc3c(c2)OCO3)c1C`, the inhibition is 66.8% (active).

Regarding `O=C(Nc1ccc(Oc2ccccc2)cc1)c1ccco1`, the inhibition was 45.2% (inactive).

`CCSc1nc2sc3c(c2c(=O)n1-c1ccc(C)cc1)CCN(C)C3`: the inhibition was 33.2% (inactive).

As to `CCCNc1ncnc2sc(C)c(C)c12`, the inhibition is 50.8% (active).

As to `Cc1cc(C(=O)COc2ccc(Br)cc2F)c(C)n1C1CC1`, the inhibition is 60.1% (active).

Regarding `CN(C)c1ccnc2sc(C(=O)c3ccccc3)c(N)c12`, the inhibition was 70.2% (active).

Regarding `CC(C)C(=O)N1CCN(CCN=CC2=C(O)CC(c3ccco3)CC2=O)CC1` (stereo unspecified), the inhibition is 55.2% (active).

Turning to `O=[N+]([O-])c1c(NCCO)cc(Sc2nc3ccccc3s2)c2nonc12`, the inhibition was 65.5% (active).

On to `O=[N+]([O-])/C=C/c1ccc2c(ccn2Cc2ccccc2)c1`, for which the inhibition was 99.7% (active).

For the compound `O=C(Nc1ccccc1Cl)/C(Cl)=C(\Cl)S(=O)c1ccccc1` (stereo unspecified), the inhibition is 98.8% (active).

For the compound `COc1cc(N2C(=O)CSC2=S)cc(OC)c1OC`, the inhibition was 45.7% (inactive).

On to `CCCN(CC1CC1)C(=S)NC(=O)c1ccccc1Br`, for which the inhibition was 53.1% (active).

Consider `O=C(CC(O)(C(F)(F)F)C(F)(F)F)Nc1ccc(Cl)c(Cl)c1`, for which the inhibition is 99.2% (active).

As for `O=C(CSc1ncnc2c1oc1ccccc12)NC1CCCC1`, the inhibition is 39.4% (inactive).

Take `O=C(CSc1ccc(-c2ccc(-n3cccn3)cc2)nn1)Nc1ccc([N+](=O)[O-])cc1`: the inhibition is 11.2% (inactive).

For the compound `Cc1cc(C)nc(NC(=O)Nc2ccccc2C(F)(F)F)n1`, the inhibition was 55.5% (active).

For `COc1ccccc1OCc1nc2ccccc2s1`, the inhibition was 48.7% (inactive).

With `O=C(NCc1ccc2c(c1)OCO2)c1c(O)nc2sccn2c1=O`, the inhibition was 36.7% (inactive).

On to `COc1ccccc1C(=O)Nc1ccc(NC(=O)c2ccco2)c(C)c1`, for which the inhibition was 47.5% (inactive).

Consider `Cc1ccc(OCc2nc3ccccc3n2C)cc1`, for which the inhibition is 76.5% (active).

Regarding `Oc1c(Cl)cc(Cl)c(Cl)c1Cc1c(O)c(Cl)cc(Cl)c1Cl`, the inhibition is 99.3% (active).

Consider `Nc1c(-c2cccc(Cl)c2)cnn1-c1cccc([N+](=O)[O-])c1`, for which the inhibition is 53% (active).

With `Fc1ccccc1-c1cc2cc3c(cc2cn1)OCO3`, the inhibition is 51% (active).

As to `Cn1c(=NC(=O)c2ccco2)sc2cccc(F)c21`, the inhibition is 25% (inactive).

In the case of `Cn1c(=O)c(C(=O)Nc2ncccn2)c(O)c2ccccc21`, the inhibition is 49.2% (inactive).

`CCN(CC)c1ccc(/C=N/Nc2nc(C)cc(C)n2)c(O)c1`: the inhibition was 55% (active).

As to `Cc1ccnc(Nc2nc3ccccc3s2)n1`, the inhibition is 21.8% (inactive).

Take `Cc1cc(C)c(/C=C2\C(=O)Nc3ccccc32)[nH]1`: the inhibition is 40.2% (inactive).

Turning to `CC(C)n1c(COc2ccccc2)nc2ccccc21`, the inhibition was 59.4% (active).

With `Cc1ccc(O)c(NC(=O)c2cc(-c3ccco3)on2)c1`, the inhibition was 61.9% (active).

For the compound `Cc1ccc2cccc(S(=O)(=O)N3CCN(c4ccccc4F)CC3)c2n1`, the inhibition was 52.6% (active).

On to `CCc1cc(C(=O)Nc2nnc(C3CC3)s2)sc1C`, for which the inhibition was 55.5% (active).

Turning to `O=C(Oc1c(-c2ccco2)oc2ccccc2c1=O)c1cccnc1`, the inhibition is 58.5% (active).

Turning to `Cc1ccc(CSc2nsc(C)c2C#N)cc1`, the inhibition is 60% (active).

As to `CN=C1C=C/C(=N/N=c2\ccn(O)cc2C)C=C1C`, the inhibition is 53.3% (active).

Turning to `O=C(Nc1ccc2oc(-c3ccccc3F)nc2c1)c1ccco1`, the inhibition was 72.2% (active).

As to `Cc1c(C(=O)N2CCCc3ccccc32)oc2ccccc12`, the inhibition is 49.6% (inactive).

As for `CC(C)Sc1ncnc2c1cnn2-c1ccccc1`, the inhibition was 40.6% (inactive).

For `CCc1noc(C)c1C(=O)Nc1nc2ccc(OC)cc2s1`, the inhibition was 76.8% (active).

`O=C(COc1ccccc1F)Nc1nc(-c2ccccn2)cs1`: the inhibition was 65% (active).

With `Cc1ccc(OCc2nc(C#N)c(N3CCCC3)o2)cc1`, the inhibition is 71.8% (active).

In the case of `CC(=NCc1ccc2c(c1)OCO2)C1=C(O)c2ccccc2C1=O`, the inhibition is 60.2% (active).
